# TEAD-YAP block: TEAD-YAP interaction inhibition | inhibition, % at 9.12 µM | HEK-TIYL cells, TEAD-Gal4/YAP UAS-luciferase luminescence | AID 1259422 | actives 1.4% (n = 640,000); in the data active = inhibition above about 32%;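 note: 0% = median of test compound wells and 100% = reference inhibitor wells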
# FBW7 activator: human FBW7 E3 ligase activation, primary screen; normalized activity (activation), % at 26.1 µM; actives 0.13% (n = 650,000); AlphaScreen FBW7–phospho-cyclin E peptide binding, activator screen; AID 1259310; in the data active = normalized activity above about 1.9%;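 note: purified mutant Fbw7 with reduced substrate affinity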
# MITF primary: blocks human microphthalmia-associated transcription factor | actives 0.91% (n = 650,000) | inhibition, % at 2.6 µM | O75030 | AlphaScreen MITF homodimerization, bead proximity signal; in the data active = inhibition above about 50%;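 note: 0% = vehicle wells with protein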
# GPR151 activ: activators of human GPR151. PathHunter beta-arrestin GPR151 cells, luminescence. Q8TDV0. activation, % at 11.2 µM. actives 1% (n = 650,000); in the data active = activation above about 4.9%;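 note: 0% = median of compound wells and 100% = cells with positive control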
# Target sequence (Q8TDV0 whole entry, looked up): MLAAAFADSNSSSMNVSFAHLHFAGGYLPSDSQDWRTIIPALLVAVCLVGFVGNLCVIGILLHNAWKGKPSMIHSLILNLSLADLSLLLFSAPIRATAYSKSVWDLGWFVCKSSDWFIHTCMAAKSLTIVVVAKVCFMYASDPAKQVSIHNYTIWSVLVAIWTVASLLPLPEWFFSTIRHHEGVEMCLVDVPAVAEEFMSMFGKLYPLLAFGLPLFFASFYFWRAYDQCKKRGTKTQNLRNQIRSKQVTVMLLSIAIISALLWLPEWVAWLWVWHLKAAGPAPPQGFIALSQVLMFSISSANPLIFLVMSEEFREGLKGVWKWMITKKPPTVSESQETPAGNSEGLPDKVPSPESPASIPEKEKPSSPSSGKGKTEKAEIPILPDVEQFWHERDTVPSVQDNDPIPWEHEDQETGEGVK
# MITF inh conf: human MITF inhibition, confirmation; shares compounds with MITF primary; AlphaScreen MITF homodimerization, biotin/His-MITF beads; inhibition, % at 2.6 µM; actives 16% (n = 4,700); AID 1259372;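 active = inhibition above a cutoff derived from the DMSO control wells, cut at about 28% in these data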;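 note: 0% = MITF dimer wells with DMSO only; inhibitors lower the bead chemiluminescence by keeping MITF from dimerizing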
# AlphaScreen DR: AlphaScreen optical interference, dose response counter-screen. shares compounds with MITF primary. AID 1259373. actives 6% (n = 480). IC50, µM. AlphaScreen optical interference counterscreen, cell-free; call rule not given here
# AS interf ctr: counter-screen: compounds optically interfering with AlphaScreen | shares compounds with MITF primary | LysRS AlphaScreen counterscreen, signal interference, triplicate | inhibition, % at 2.6 µM | actives 7.6% (n = 4,700);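 active = inhibition above a cutoff derived from the DMSO control wells, cut at about 30% in these data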
# * marks the source's active call; other numbers are inactive results; nt = not tested or not shown. Rows were chosen to be rich in hits. Some 3.4% of all compounds tested hit in one or more screens of this group.
SMILES,TEAD-YAP block,FBW7 activator,MITF primary,GPR151 activ,MITF inh conf,AS interf ctr,others
CSc1ccc(CN2CCN(C(=O)c3ccc(F)cc3)CC2)cc1,44*,1,55*,-1,7,12,
Cn1c(CN2CCN(Cc3ccccc3)CC2)nc(=O)c2ccccc21,-4,0,71*,-1,-17,3,
Cc1cccc(/C=N\NC(=O)c2ccccc2Cl)c1O,-61,0,-2,1,nt,nt,
CCN1C(=O)C(=Cc2ccc(-c3cccc(C(=O)O)c3)o2)C(=O)N(CC)C1=S,0,0,47,-1,nt,nt,
CC1(C)N=C(c2cccc(F)c2)C(=O)N1,1,0,-3,0,nt,nt,
CCN1CCN(CCCOc2ccccc2[N+](=O)[O-])CC1,2,0,74*,0,9,12,
O=C(CN1Cc2ccccc2OC(c2ccccc2F)C1)NCC1CCS(=O)(=O)C1 (centres undefined),5,0,61*,0,2,2,
C#CCOc1ccc(/C=C2/C(=O)ON=C2C)cc1OC,0,0,20,-2,nt,nt,
CCN(C(=O)c1c(-c2c(Cl)cccc2Cl)noc1C)c1ccccc1C,3,0,-1,0,nt,nt,
COCC(=O)NCC1CCC2(CCN(Cc3cccc(-c4ccccc4C)c3)CC2)O1 (centres undefined),3,0,-7,2,nt,nt,
COc1ccccc1C(=O)NC1(C(F)(F)F)NC(=O)N(c2ccccc2)C1=O (centres undefined),5,0,88*,0,8,11,
Cc1ccc2c(c1)cc(CN(Cc1cccs1)C(=O)c1cccs1)c1nnnn12,3,0,0,1,nt,nt,
COc1ccc(/C(C)=N/Nc2ccc([N+](=O)[O-])cc2S(=O)(=O)N2CCOCC2)cc1,0,0,-5,1,nt,nt,
Cc1c(C)c2ccc(O)c(O)c2oc1=O,4,0,1,1,nt,nt,
Cc1ccc(C)c(OCC(=O)NCCN(C)C)c1,1,0,11,-1,nt,nt,
N=c1oc2ccccc2cc1C(=O)Nc1ccccc1F,-70,0,2,0,nt,nt,
CC1CCC(N2CCN(Cc3ccccn3)CC2)CC1 (centres undefined),12,1,64*,-2,0,3,
Cc1ccc(/C=C/C(=O)NCc2ccccn2)o1,1,-1,61*,2,39*,19,AlphaScreen DR=>6.5
Cc1nc(N2CCCC2)c2cc(C)sc2n1,-9,0,-5,1,nt,nt,
CCCCNS(=O)(=O)c1ccc(S(=O)(=O)NC(C)c2cccs2)cc1 (centres undefined),4,0,56*,1,6,6,
CC(C)C(=O)Nc1cccc(NC(=O)c2cccc(Br)c2)c1,-6,0,-8,0,nt,nt,
Cc1[nH]c(=O)[nH]c1C(=O)CCCCC(=O)OCC(=O)Nc1ccccc1[N+](=O)[O-],9,-1,113*,0,115*,93*,
CC(C)OCC1OC2OC(C)(C)OC2C2OC(C)(C)OC12 (centres undefined),-25,0,2,0,nt,nt,
O=C(c1ccncc1)N1CCN(Cc2ccccc2F)CC1,-5,0,78*,-1,3,12,
CC(NCCN(C)C)C(=O)Nc1ccc2c(c1)OCO2 (centres undefined),3,0,73*,0,3,2,
SMILES,TEAD-YAP block,FBW7 activator,MITF primary,GPR151 activ,MITF inh conf,AS interf ctr,others
Cc1ccc(-c2csc(NC(=O)c3ccccc3C(=O)O)n2)cc1,-6,0,7,0,nt,nt,
CCN(CC)CC(O)CN1CCN(C(=O)c2ccccc2)CC1 (centres undefined),-6,0,52*,-2,11,10,
CCOC(=O)C1CCN(S(=O)(=O)c2ccc(Cl)cc2OC)CC1,-6,0,59*,0,17,14,
COC(=O)CC1=NN(c2nc3ccccc3[nH]2)C(=O)C1,3,-1,79*,3,70*,97*,
O=C(CCn1c(SCC(=O)Nc2ccccc2Cl)nc2ccccc2c1=O)NCc1ccc(F)cc1,9,0,8,1,nt,nt,
Cc1ccc(/C=C/C(=O)Nc2sc3c(c2C(N)=O)CCC(C)C3)cc1 (centres undefined),-3,0,12,1,nt,nt,
O=C1CC(N2CCOCC2)C(=O)N1c1cc(C(F)(F)F)ccc1Cl (centres undefined),1,0,88*,-1,-1,2,
COc1ccc(NC(=O)CNNC(=O)COc2ccccc2Cc2ccccc2)cc1,9,0,0,3,nt,nt,
O=C(Oc1ccc(C2Oc3ccccc3C3CC(c4ccccc4)=NN32)cc1)c1ccccc1 (centres undefined),-29,0,-8,0,nt,nt,
Cn1c(-c2ccc(F)cc2)cnc1NCc1ccc(F)cc1,8,0,53*,0,-3,0,
COc1ccc(C2CC(=O)C3=C(C2)NC(C)=C(C(=O)OC2CCCCC2)C3c2ccc([N+](=O)[O-])cc2)cc1OC (centres undefined),7,0,14,1,nt,nt,
CCN1CCN(CC(=O)Nc2ccc(C)cc2)C(=O)C1=O,-9,0,7,1,nt,nt,
Cc1ccc2nc(/C(C#N)=C/c3cc([N+](=O)[O-])ccc3F)[nH]c2c1,19,0,5,1,nt,nt,
O=S(=O)(c1ccccc1)N1CCN(CC2CC=CCC2)CC1 (centres undefined),2,0,52*,0,-1,1,
CCOC(=O)c1c(NC(=O)CSc2nnc(CNC(=O)c3cccc(F)c3)n2-c2ccc(OCC)cc2)sc2c1CCC2,8,0,8,3,nt,nt,
CCOC(=O)c1c(NC(=O)c2cc3n(n2)C(C(F)(F)F)CC(c2ccccc2)N3)sc2c1CCC2 (centres undefined),8,1,-32,-2,nt,nt,
O=C(c1ccncc1)N1CCN(Cc2cccc(Br)c2)CC1,14,0,65*,1,-3,-3,
Nc1ccc(-c2nc3ccc(N)cc3[nH]2)cc1,-17,0,-13,-5,nt,nt,
CN1CCN(CC(=O)NCc2ccc3c(c2)OCO3)CC1,10,0,83*,0,6,18,
O=C(O)c1ccc(NC2OC(CO)C(O)C2O)cc1 (centres undefined),3,0,66*,-2,57*,7,AlphaScreen DR=>5.6
CCOC(=O)c1ccc(NC(=S)NC(=O)/C=C/c2ccco2)cc1,-1,0,69*,0,4,3,
COc1cccc(NC(=S)NC(=O)/C=C/c2ccco2)c1,-1,0,13,1,nt,nt,
CC(=O)CCc1ccc(OCCN2CCN(C)CC2)cc1,-8,0,1,0,nt,nt,
Cc1ccc(C)c(OCCCCNCCO)c1C,1,0,56*,0,-13,-3,
Cc1ccc2c(c1)C(C)CC(C)(C)N2C(=O)CNCCN1CCOCC1 (centres undefined),-8,0,87*,0,10,23,
Cc1ccc2c(c1)N(CC(=O)OC(CC(C)C)C(=O)NC1CCCC1)C(=O)CO2 (centres undefined),3,0,54*,0,2,14,
Cc1cccc(CN2CCN(S(=O)(=O)c3ccccc3[N+](=O)[O-])CC2)c1,5,0,59*,0,45*,10,AlphaScreen DR=>5.1
